# Assay outcomes: PubChem BioAssay, Johns Hopkins Ion Channel Center
# Most compounds without a hit are left out; they make up all but 1.6% or so of the library.
# KCNQ2 block: inhibitors of rat KCNQ2 potassium channel. B-score at 10 µM. CHO-K1 KCNQ2, FluxOR thallium flux, 20 min; stronger effect = lower value. actives 1.1% (n = 310,000). O88943. AID 2156;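 active means fluorescence ratio B-score at most minus 3 library SDs, with starting brightness B-score within 2 library SDs, cut at about -5.5 in these data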
# Target sequence (O88943 whole entry, looked up): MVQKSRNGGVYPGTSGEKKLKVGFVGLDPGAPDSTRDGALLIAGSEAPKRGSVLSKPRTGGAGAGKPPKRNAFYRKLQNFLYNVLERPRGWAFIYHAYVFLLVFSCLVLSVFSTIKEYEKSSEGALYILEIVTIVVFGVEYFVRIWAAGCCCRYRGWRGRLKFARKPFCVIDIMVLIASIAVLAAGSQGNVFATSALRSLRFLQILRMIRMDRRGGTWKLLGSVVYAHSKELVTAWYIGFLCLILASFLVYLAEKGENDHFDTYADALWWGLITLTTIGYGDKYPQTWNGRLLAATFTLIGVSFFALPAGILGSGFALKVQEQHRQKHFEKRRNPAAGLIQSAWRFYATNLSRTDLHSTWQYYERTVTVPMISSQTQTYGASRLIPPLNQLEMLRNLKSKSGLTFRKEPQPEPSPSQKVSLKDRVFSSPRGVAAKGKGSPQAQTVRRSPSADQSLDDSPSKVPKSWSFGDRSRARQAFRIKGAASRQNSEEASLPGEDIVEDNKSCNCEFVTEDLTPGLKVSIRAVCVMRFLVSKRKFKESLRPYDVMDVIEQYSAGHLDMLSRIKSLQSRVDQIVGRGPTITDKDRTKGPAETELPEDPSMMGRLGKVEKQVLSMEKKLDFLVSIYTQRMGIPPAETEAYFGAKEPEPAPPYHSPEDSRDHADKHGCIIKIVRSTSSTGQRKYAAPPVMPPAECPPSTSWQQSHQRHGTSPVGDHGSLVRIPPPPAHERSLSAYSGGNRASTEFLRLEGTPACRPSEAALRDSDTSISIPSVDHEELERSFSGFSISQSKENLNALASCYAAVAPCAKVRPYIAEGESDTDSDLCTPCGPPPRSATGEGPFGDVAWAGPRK
# KCNQ2 enhance: enhances the rat KCNQ2 potassium channel; actives 0.54% (n = 310,000); CHO-K1 KCNQ2, FluxOR thallium flux fluorescence; stronger effect = higher value; O88943; AID 2239; B-score at 10 µM;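 active means fluorescence ratio B-score at least 3 SD of library B-scores, with initial fluorescence B-score within 3 of them, cut at about 5.3 in these data; same plate scores as AID 2156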;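 further: B-score of peak minus minimum over baseline fluorescence ratio after K+ and Tl+ stimulus; positive B-score means potentiation of KCNQ2 with more thallium influx and brighter signal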
# The depositor's hits bear a star; i = inactive; nt = not tested or not shown.
SMILES,KCNQ2 block,KCNQ2 enhance
COc1ccccc1NC(=O)C/C(C)=N/NC(=O)COc1c(Br)cc(Br)cc1OC,i,nt
COc1cccc(/C(C)=N/NS(=O)(=O)c2ccc(Cl)cc2)c1,i,1
O=C(NC(NC(=O)c1ccccc1)c1ccccc1)c1ccccc1,i,1
O=C(Nc1ccnn1C1CCN(Cc2ccccc2OC(F)F)CC1)c1cccnc1,i,0.26
CCCC(O)(c1ccc(OC)cc1)C(CN1CCOCC1)c1ccc(Cl)cc1 (centres undefined),i,5.2
Cc1ccc2c(c1)N(C(=O)CCC(=O)N1CCN(c3cccc(C)c3C)CC1)CCO2,-5.7*,-5.7
CCOC(=O)c1c(C)oc2ccc(O)c(CN(C)C)c12,i,0.06
O=C(NC(=S)Nc1ccc2c(c1)C(=O)c1ccccc1C2=O)c1ccc(F)cc1,i,1.5
CCCCCc1c2c(cc(O)c1C(=O)O)OC(=O)c1c(cc(OC)cc1C(=O)CCCC)O2,-6.7*,-6.7
CCCN1CCc2nc(SCC(=O)Nc3ccc(C)c(Cl)c3)[nH]c(=O)c2C1,i,nt
CCN(C(=O)N1CCOCC1)c1ccccc1C,i,0.07
CC1CN(C(=O)CCC(=O)NCc2ccccc2Cl)c2ccccc2S1 (centres undefined),-7.4*,-7.4
Cc1ccc(CSc2nc3ccsc3c(=O)n2Cc2ccccn2)cc1,-6.2*,-6.2
N=c1c2c(-c3ccccc3)c(-c3ccccc3)n(Cc3ccco3)c2ncn1CCCN1CCOCC1,i,nt
O=C(Nc1cccc(C(F)(F)F)c1)/C(=C/c1ccco1)NC(=O)c1cccs1,i,nt
CCCCCCCCN1[C@@H](CC(=O)OC)c2cc(F)ccc2S1(=O)=O,-6*,-6
CCOC(=O)C1CCCN(C(=O)c2cc(Nc3ccc(OC)cc3OC)nc3ccccc23)C1 (centres undefined),-7.6*,-7.6
Cc1cccc(C(=O)OCC(=O)NCCNC(=O)COC(=O)c2cccc(C)c2C)c1C,i,nt
N#CCC(=N)N1CCN(c2ccc(F)cc2)CC1,i,nt
Cc1ccc(-n2nc3c(c2NC(=O)/C=C\c2ccc4c(c2)OCO4)CSC3)c(C)c1,i,nt
CCOc1ccc(NC(=O)CNC(=O)c2nn(-c3ccc(OC)cc3)c(=O)c3ccccc23)cc1,i,0.53
CCOC(=O)C1(Cc2ccccc2)CCCN(Cc2cccc(C(C)=O)c2)C1 (centres undefined),-6*,-6
CC(C)(C)SCCNC(=O)COc1ccc(Cl)cc1,i,nt
O=C(CSc1nnc(-c2ccco2)n1Cc1ccco1)NCc1cccs1,i,0.13
CCN(c1cccc(C)c1)S(=O)(=O)c1ccc(-c2cc(C)no2)s1,i,nt
SMILES,KCNQ2 block,KCNQ2 enhance
COc1cccc(-c2nc(CS(=O)(=O)CC(=O)NCc3ccccc3)c(C)o2)c1,-5.9*,-5.9
Cc1ccc(O)c(C2=Nc3ccccc3N=C(c3cccs3)C2)c1,-5.6*,-5.6
S=C(NCc1ccccc1)N1CCN(Cc2ccc3c(c2)OCO3)CC1,i,nt
COc1ccc(C(C)=O)cc1CSc1nnnn1-c1ccc(O)cc1,i,nt
CCN(CC)C(=O)Cn1cc(S(=O)(=O)CC(=O)Nc2ccccc2C)c2ccccc21,i,0.06
NC(=S)NNC(=O)COc1ccccc1O,i,0.08
CC(=N\NC(=O)c1ccc([N+](=O)[O-])cc1)/C(=N/O)C(=O)Nc1ccccc1,-5.8*,-5.8
Cc1ccc(NC(=O)CSCC(=O)Nc2ccccc2C(=O)N2CCCCC2)cc1,i,0.38
Cc1ccc(S(=O)(=O)N(CC(=O)N2CCC(C)CC2)c2cccc(C)c2)cc1,-6.2*,-6.2
COc1ccccc1OCc1nc2ccccc2[nH]1,i,nt
COc1ccc2c(c1)C=C([C@@H]1C[C@H]3CN(c4ccccc4)C(=O)[C@]34CCCN14)CO2,i,nt
CC1CC2(CCCCC2)Nc2ccc3ccccc3c21 (centres undefined),i,nt
Cc1ccc(C)c(OCC(=O)Nc2ccncc2)c1,i,2.4
COC(=O)c1nn(C23CC4CC(CC(C4)C2)C3)c2c1C(=O)N(c1ccc(Br)cc1)C2=O,-6.5*,-6.5
CC(=O)N(Cc1ccccc1C)c1cccc(C)c1C,i,0.69
O=c1c2c(-c3cccs3)csc2ncn1/N=C/c1ccc(OC(F)F)cc1,-7.4*,-7.4
Cc1cc(OCC(=O)N2CCN(c3ccccn3)CC2)cc(C)c1Br,-6*,-6
Nc1c(Cl)cc(C2=NCCn3c2c2ccc(C(F)(F)F)cc2[n+]3[O-])cc1Cl,i,0.28
CCCn1cnnc1CNC(=O)C1CCC(=O)N(CCCc2ccccc2)C1 (centres undefined),i,0.66
CN(NS(=O)(=O)c1ccc(F)cc1)c1ncc(C(F)(F)F)cc1Cl,i,0.59
O=C(Cn1cc(S(=O)(=O)Cc2cccc([N+](=O)[O-])c2)c2ccccc21)N1CCOCC1,i,nt
CC12CCC(=O)N1C(C(=O)O)Cc1c2[nH]c2ccccc12 (centres undefined),i,nt
O=C(CN1CCOCC1)N/N=C/c1ccc(-c2cccc(Cl)c2Cl)o1,i,1.4
CN(C)CCN(C(=O)c1ccc2c(c1)CCCC2)c1nc2cc3c(cc2s1)OCCO3,-7.8*,-7.8
O=C(COc1cccnc1[N+](=O)[O-])NCc1ccccc1,i,0.35
SMILES,KCNQ2 block,KCNQ2 enhance
O=C(NCCOC12CC3CC(CC(C3)C1)C2)c1cccc(Br)c1,-7.2*,-7.2
O=C(CN1CCN(S(=O)(=O)c2ccc(F)cc2)CC1)Nc1ccc(F)cc1F,i,nt
COc1ccc(C(=O)OCC(=O)NCC2CCCO2)cc1S(=O)(=O)N1CCCc2ccccc21 (centres undefined),i,nt
CC1CCN(Cc2c(C(=O)N3CCc4ccccc4C3)nc3ccc(Cl)cn23)CC1,-5.8*,-5.8
CC(C)(C)c1ccc(C(=O)NNC(=O)c2cccc(Br)c2)cc1,i,0.8
CC(C)(C)c1ccc(OCCCCCCN2CCNCC2)cc1,i,nt
O=C(CCN1C(=O)C2CCCCC2C1=O)N1CCN(S(=O)(=O)c2c(F)cccc2F)CC1 (centres undefined),i,0.86
O=C(/C=C/c1ccccc1)c1ccc2c(c1)OCO2,i,nt
CCCn1c(=O)c(C(=O)NCCc2ccc(OC)c(OC)c2)c(O)c2ccccc21,-6.2*,-6.2
Cc1cccc(/C=C2\Sc3ccc(C(=O)N4CCC(C)CC4)cc3N(C)C2=O)c1,-6.5*,-6.5
CC(=O)c1ccc(S(=O)(=O)N2CCN(C(=O)CN3C(=O)NC4(CCCC4)C3=O)CC2)cc1,i,nt
c1ccc(-c2c(-c3ccccc3)n(Cc3ccco3)c3ncnc(NCCCn4ccnc4)c23)cc1,-11*,-11
COc1ccc(-n2nnnc2SCC(=O)Nc2nc3c(s2)CCCC3)cc1,i,1
N#CC1=C(N)NC(SCC(=O)c2ccc(Br)cc2)=C(C#N)C12CCCCC2,-6.6*,-6.6
CC12CCC(=O)N1C(C(=O)NCc1ccccc1Cl)CS2 (centres undefined),-5.8*,-5.8
CCOC(=O)CNC(=S)N(CCCN1CCN(C)CC1)Cc1cccs1,i,nt
O=[N+]([O-])c1ccc(CN2CCC(Cc3ccccc3)CC2)cc1,i,0.36
Cc1cc(C)cc(NC(=O)c2cccn2-c2ncc(C(F)(F)F)cc2Cl)c1,-7.2*,-7.2
NS(=O)(=O)c1cc(C(=O)N2CCNC(=O)C2)ccc1Cl,i,nt
COc1ccc(OC)c(C(C(=O)NC2CCCCC2)N(C(=O)c2snc(C(N)=O)c2N)c2ccccc2OC)c1 (centres undefined),i,nt
Cc1c(Cl)cccc1NC(=O)CN1CCC(C(O)(c2ccccc2)c2ccccc2)CC1,-6.2*,-6.2
COc1ccc(-c2cn(-c3ccc(C)cc3C)c(=O)[nH]2)cc1OC,i,nt
